# Experimental data published in PubChem BioAssay (NCATS).
# Several values for one entry are separate records, joined by “and”; a condition that tells them apart may be missing. Identical values can stand only once. Inconclusive results are not listed. Activity calls are given as the source filed them. Unless noted, calls follow the shape of the full dose curve.
# Assays:
# [1] = qHTS Assay for Lipid Storage Modulators (AID 1519); settings: Drosophila S3 cells, BODIPY lipid droplet/cell ratio, laser cytometry, cells loaded with oleic acid; as to activity change, negative = inhibition: % is scaled to controls: 0 for no effect and ±100 for the full control effect
# In short: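 Cells seeded at 5,000 per well were treated with compounds over a concentration series and loaded with oleic acid (400 uM, as added). Lipid droplet fluorescence (488 nm excitation, 500-530 nm channel) was read by laser-scanning cytometry and normalized to 20 uM Triacsin C.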
# [2] = Cell Viability - LYMP2-026 (AID 989; active = well fitted cell-killing curve with a large enough effect;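 also: cells exposed to compound for 24 h at 37 °C; % is scaled to controls: 0 for no effect and ±100 for the full control effect; nearly all actives have a fitted effect of over 50% in size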); settings: LYMP2-026 lymphoblastoid cell viability, qHTS; series mostly up to 92.2 µM
# In short: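 Concentration-dependent loss of intracellular ATP in human lymphoblastoid cells after 24 hr at 37 C, quantified by luciferase luminescence. AC50 derived from standard Hill equation.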
# [3] = Cell Viability - LYMP1-002 - Assay at 24 hr (AID 993; active = well fitted cell-killing curve with a large enough effect; also: % is scaled to controls: 0 for no effect and ±100 for the full control effect); settings: LYMP1-002 lymphoblastoid cells viability; series mostly up to 92.2 µM
# In short: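 qHTS, LYMP1-002 lymphoblastoid, 24 h cpd, 37 C, CellTiter-Glo ATP luminescence; AC50 via Hill eq.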
# [4] = Cell Viability - LYMP1-002 - Assay at 40 hr (AID 994; active = well fitted cell-killing curve with a large enough effect;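 also: 0% = DMSO only and full inhibition = 92 µM tetraoctylammonium bromide; nearly all actives have a fitted effect of over 60% in size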); settings: LYMP1-002 lymphoblastoid cell viability; series mostly up to 92.2 µM
# In short: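 Viability in the human lymphoblastoid line was measured as intracellular ATP via CellTiter-Glo after 40 hr compound exposure. Tetraoctylammonium bromide served as positive control.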
# [5] = qHTS Assay for Identification of Small Molecule Inducers of Hypoxia Response (AID 2120; active = well fitted curve in the direction sought with a large enough effect in the signal ratio, with a control signal flat, not every such curve was filed as active; the % refers to the signal ratio; also: 0% is about no effect); settings: hypoxia response reporter cells, beta-lactamase ratio readout; series mostly up to 104 µM
# In short: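 Induction of beta-lactamase reporter activity was measured in CellSensor HRE-bla ME-180 cells after 17 h compound treatment at 37 degrees C, using CCF4 substrate and the 460nm/530nm emission ratio to derive AC50 values.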
# [6] = measured here: cell count channel max response
# [7] = measured here: lipid channel max response
smiles,measurement,setting,value
COc1ccc(CN(CCN(C)C)c2ncccn2)cc1,"activity change, negative = inhibition",[1]; at 57.5 µM (top of the series),7.7% (inactive)
same,max response,[1]; [6],6.82%
same,max response,[1]; [7],17.3%
C[N+]12CCC(CC1)C(OC(=O)C(O)(c1ccccc1)c1ccccc1)C2 (configuration not stated),"activity change, negative = inhibition",[1]; at 57.5 µM (top of the series),1.37% (inactive)
same,max response,[1]; [6],13%
same,max response,[1]; [7],15.6%
CCN(CC)CCOC(=O)C(Cc1cccc2ccccc12)CC1CCCO1 (configuration not stated),"activity change, negative = inhibition",[1]; at 57.5 µM (top of the series),2.17% (inactive)
same,max response,[1]; [6],20.1%
same,max response,[1]; [7],24.7%
CCCCNc1ccc(C(=O)OCCOCCOCCOCCOCCOCCOCCOCCOCCOC)cc1,"activity change, negative = inhibition",[1]; at 25.7 µM (top of the series),-1.21% (inactive)
same,max response,[1]; [6],-3.1%
same,max response,[1]; [7],-4.96%
CC(=O)Nc1ccc(S(=O)(=O)Nc2ccc([N+](=O)[O-])cc2)cc1,"activity change, negative = inhibition",[1]; at 57.5 µM (top of the series),7.58% (inactive)
same,max response,[1]; [6],4.05%
same,max response,[1]; [7],18.4%
CCOC(=O)Nc1ccc2c(c1)N(C(=O)CCN1CCOCC1)c1ccccc1S2,"activity change, negative = inhibition",[1]; at 25.7 µM (top of the series),-4.54% (inactive)
same,max response,[1]; [6],-0.906%
same,max response,[1]; [7],-3.86%
OCCOCCN1CCN(C2=Nc3ccccc3Sc3ccccc32)CC1,"activity change, negative = inhibition",[1]; at 57.5 µM (top of the series),5.93% (inactive)
same,max response,[1]; [6],10.4%
same,max response,[1]; [7],19.3%
CC(=O)NO,"activity change, negative = inhibition",[1]; at 57.5 µM (top of the series),3.44% (inactive)
same,max response,[1]; [6],22.2%
same,max response,[1]; [7],28.9%
CC(=O)NCCCCCC(=O)O,"activity change, negative = inhibition",[1]; at 57.5 µM (top of the series),4.31% (inactive)
same,max response,[1]; [6],6.35%
same,max response,[1]; [7],14.8%
CCC(Cc1c(I)cc(I)c(N)c1I)C(=O)O (configuration not stated),"activity change, negative = inhibition",[1]; at 57.5 µM (top of the series),4.6% (inactive)
same,max response,[1]; [6],19.5%
same,max response,[1]; [7],27.1%
COc1cc(C(=O)NCc2ccc(OCCN(C)C)cc2)cc(OC)c1OC,"activity change, negative = inhibition",[1]; at 25.7 µM (top of the series),-1.74% (inactive)
same,max response,[1]; [6],-6.84%
same,max response,[1]; [7],-7.91%
CN(C)CCOC(=O)C(c1ccccc1)C1(O)CCCC1 (configuration not stated),"activity change, negative = inhibition",[1]; at 57.5 µM (top of the series),8.35% (inactive)
same,max response,[1]; [6],13.8%
same,max response,[1]; [7],27.5%
Nc1ccc(S(=O)(=O)Nc2cnc3ccccc3n2)cc1,"activity change, negative = inhibition",[1]; at 25.7 µM (top of the series),-4.76% (inactive)
same,max response,[1]; [6],-5.93%
same,max response,[1]; [7],-10.6%
Cc1c(-c2ccccc2)oc2c(C(=O)OCCN3CCCCC3)cccc2c1=O,"activity change, negative = inhibition",[1]; at 25.7 µM (top of the series),1.6% (inactive)
same,max response,[1]; [6],5.61%
same,max response,[1]; [7],7.37%
CCc1oc2ccccc2c1C(=O)c1cc(Br)c(O)c(Br)c1,"activity change, negative = inhibition",[1]; at 25.7 µM (top of the series),0.0966% (inactive)
same,max response,[1]; [6],-13%
same,max response,[1]; [7],-17.1%
COC(=O)C(c1ccccc1Cl)N1CCc2sccc2C1 (configuration not stated),"activity change, negative = inhibition",[1]; at 57.5 µM (top of the series),8.17% (inactive)
same,max response,[1]; [6],3.08%
same,max response,[1]; [7],15.9%
NS(=O)(=O)c1cc(C(=O)O)cc(N2CCCC2)c1Oc1ccccc1,"activity change, negative = inhibition",[1]; at 25.7 µM (top of the series),-4.05% (inactive)
same,max response,[1]; [6],-4.21%
same,max response,[1]; [7],-6.59%
CC(C)NCC(O)c1ccc2ccccc2c1 (configuration not stated),"activity change, negative = inhibition",[1]; at 57.5 µM (top of the series),9.75% (inactive)
same,max response,[1]; [6],8.22%
same,max response,[1]; [7],21.3%
Nc1ccc(C(=O)NCC(=O)O)cc1,"activity change, negative = inhibition",[1]; at 25.7 µM (top of the series),-0.313% (inactive)
same,max response,[1]; [6],-0.767%
same,max response,[1]; [7],0.146%
N=C(N)N1CCc2ccccc2C1,"activity change, negative = inhibition",[1]; at 25.7 µM (top of the series),-0.877% (inactive)
same,max response,[1]; [6],-5.56%
same,max response,[1]; [7],-6.4%
COc1cc(C)nc(-n2nc(C)cc2OC)n1,"activity change, negative = inhibition",[1]; at 25.7 µM (top of the series),-0.43% (inactive)
same,max response,[1]; [6],-1.69%
same,max response,[1]; [7],-3.43%
Cc1ncc(CO)c(C=O)c1O,"activity change, negative = inhibition",[1]; at 57.5 µM (top of the series),-6.06% (inactive)
same,max response,[1]; [6],-8.99%
same,max response,[1]; [7],-15.3%
CCCCc1cc2ccccc2c(OCCN(C)C)n1,"activity change, negative = inhibition",[1]; at 25.7 µM (top of the series),-1.95% (inactive)
same,max response,[1]; [6],-12.7%
same,max response,[1]; [7],-12.3%
CCOC(=O)c1ccc(N)cc1,"activity change, negative = inhibition",[1]; at 25.7 µM (top of the series),4.88% (inactive)
same,max response,[1]; [6],-2.21%
same,max response,[1]; [7],-0.169%
Cc1cc(-c2ccccc2)nnc1NCCN1CCOCC1,"activity change, negative = inhibition",[1]; at 25.7 µM (top of the series),1.62% (inactive)
same,max response,[1]; [6],-6.4%
same,max response,[1]; [7],-4.28%
CCCCCN=C(N)N/N=C/c1c[nH]c2ccc(OC)cc12,"activity change, negative = inhibition",[1]; at 57.5 µM (top of the series),10.2% (inactive) and 3.1% (inactive)
same,max response,[1]; [6],15.4% and 9.7%
same,max response,[1]; [7],28.4% and 15.4%
CC[C@H](c1ccc(O)cc1)[C@@H](CC)c1ccc(O)cc1,"activity change, negative = inhibition",[1]; at 25.7 µM (top of the series),-3.44% (inactive)
same,max response,[1]; [6],-23%
same,max response,[1]; [7],-23.9%
CN1CCC(OC(c2ccccc2)c2ccccc2)CC1,"activity change, negative = inhibition",[1]; at 25.7 µM (top of the series),-2.89% (inactive)
same,max response,[1]; [6],-24.7%
same,max response,[1]; [7],-25.4%
CC(C)(C)NC[C@H](O)COc1cccc2c1CCCC2=O,"activity change, negative = inhibition",[1]; at 25.7 µM (top of the series),-0.268% (inactive) and -1.87% (inactive)
same,max response,[1]; [6],-9.82% and 1.67%
same,max response,[1]; [7],-10.4% and -0.857%
C[N+]1(C)CCC(=C(c2ccccc2)c2ccccc2)CC1,"activity change, negative = inhibition",[1]; at 25.7 µM (top of the series),0.0072% (inactive)
same,max response,[1]; [6],2.33%
same,max response,[1]; [7],0.67%
O=C1C(=O)c2ccccc2C(O)=C1C1CCC(c2ccc(Cl)cc2)CC1 (configuration not stated),"activity change, negative = inhibition",[1]; at 57.5 µM (top of the series),10.1% (inactive)
same,max response,[1]; [6],7.54%
same,max response,[1]; [7],21.8%
c1ccc(CC2=NCCN2)cc1,"activity change, negative = inhibition",[1]; at 25.7 µM (top of the series),0.322% (inactive)
same,"activity change, negative = inhibition",[1]; at 57.5 µM (top of the series),2.41% (inactive)
same,max response,[1]; [6],-5.46% and 11.2%
same,max response,[1]; [7],-4.35% and 15.7%
O=C1C(O)=C(O)C(=O)C(O)=C1O,"activity change, negative = inhibition",[1]; at 25.7 µM (top of the series),-0.531% (inactive)
same,"activity change, negative = inhibition",[1]; at 57.5 µM (top of the series),9.14% (inactive)
same,max response,[1]; [6],-3.62% and 13.5%
same,max response,[1]; [7],-3.42% and 27.1%
COc1cc([C@H]2Oc3cc([C@H]4Oc5cc(O)cc(O)c5C(=O)[C@@H]4O)ccc3O[C@@H]2CO)ccc1O,outcome,[2],inactive
same,outcome,[3],inactive
same,Potency,[4],inactive
same,outcome,[5],inactive
NCCNc1cccc2ccccc12,outcome,[2],inactive
same,outcome,[3],inactive
same,Potency,[4],inactive
same,outcome,[5],inactive
CCCCC(CC)COC(=O)c1ccc(N(C)C)cc1 (configuration not stated),outcome,[2],inactive
same,outcome,[3],inactive
same,Potency,[4],inactive
same,outcome,[5],inactive
NC(=O)c1ccccc1O,outcome,[2],inactive
same,outcome,[3],inactive
same,Potency,[4],inactive
same,outcome,[5],inactive
